Measurements reported in paper PMC7826789 (International Journal of Molecular Sciences, 2021).

Each compound was assayed on FLT1.

| Compound | Kinases covered |
| --- | --- |
| CCS(=O)(=O)c1ccc(OC)c(Nc2ncc(-c3cccc(F)c3)o2)c1 [GW621970X] | FLT1 |
| CCS(=O)(=O)c1ccc(OC)c(Nc2ncc(-c3cccc(OC)c3)o2)c1 [GW580509X] | FLT1 |
| O=C(Nc1ccccc1)Nc1cccc(Oc2ccc3nccn3n2)c1 [TPKI-39] | FLT1 |
| CCn1cc(-c2ccnc3[nH]c(-c4cccc(CN(C)C)c4)cc23)c(-c2ccc(NC(=O)N(C)C)cc2)n1 [GSK1070916] | FLT1 |

Each compound was assayed on GAK.

| Compound | Kinases covered |
| --- | --- |
| COc1cc(Nc2ccnc3ccc(Br)cc23)cc(OC)c1OC [CA93.0] | GAK |
| O=C(O)/C=C/C(=O)O.OCCCNc1nccc(-c2c(-c3ccc(F)cc3)nn3cc(C(F)(F)F)ccc23)n1 [GW569293E] | GAK |
| C#Cc1cccc(Nc2ncnc3cc(OC)c(OC4CCN(C)CC4)cc23)c1 [BI00007366] | GAK |
| COc1cc2ncnc(Nc3ccc(F)c(Cl)c3)c2cc1O[C@H]1CC[C@H](N)CC1 [BIBW3133BS] | GAK |
| CCCc1cc(N2CCCN(C)CC2)nc2sc3c(N)ncnc3c12 [BI00604564] | GAK |

What follows are compounds tested on GSK3A.

| Compound | Kinases covered |
| --- | --- |
| CCC(NN(C)C)=C1C(=O)Nc2ccc(C(C)=O)cc21 [BI00036838] | GSK3A |
| COc1cccc(-n2ncc3c(N/N=C/c4ccncc4)ncnc32)c1 [GW784752X] | GSK3A |
| COc1ccc(CSc2nnc(-c3ccc4ncsc4c3)o2)cc1C(F)(F)F [TPKI-91] | GSK3A |
| O=C(Nc1n[nH]c2nc(-c3nccs3)c(Br)cc12)C1CCCC1 [SB-742609] | GSK3A |

These compounds were tested on GSK3B.

| Compound | Kinases covered |
| --- | --- |
| CCC(NN(C)C)=C1C(=O)Nc2ccc(C(C)=O)cc21 [BI00036838] | GSK3B |
| COc1cc(C=NNc2ncnc3c2cnn3-c2ccccc2)ccc1O [GW513184X] | GSK3B |
| COc1ccc(CSc2nnc(-c3ccc4ncsc4c3)o2)cc1C(F)(F)F [TPKI-91] | GSK3B |
| Cc1nnc(-c2ccc3occ(-c4ccc(S(C)=O)cc4)c3c2)[nH]1 (stereo not drawn) [TPKI-85] | GSK3B |
| COc1ccc2c(-c3ccnc(Nc4cccc(OC(F)(F)F)c4)n3)cnn2n1 [GW810372X] | GSK3B |
| O=C(Nc1n[nH]c2nc(-c3ccc(O)cc3)c(Br)cc12)C1CC1 [SB-725317] | GSK3B |

The compounds below were run on IGF1R.

| Compound | Kinases covered |
| --- | --- |
| CNC(=O)c1c(F)cccc1Nc1nc(Nc2cc3c(cc2OC)CCN3C(=O)CN(C)C)nc2[nH]ccc12 [GSK1838705] | IGF1R |
| CCc1cc(Nc2nccc(-c3c(-c4ccc(OC)c(C(=O)Nc5c(F)cccc5F)c4)nc4ccccn34)n2)c(OC)cc1N1CCC(N2CCN(S(C)(=O)=O)CC2)CC1 [GSK1904529] | IGF1R |
| COc1cc(C)c(N(C)C(=O)CN(C)C)cc1Nc1nc(Nc2cccc(F)c2C(N)=O)c2cc[nH]c2n1 [GSK2219385] | IGF1R |
| CN(C)C/C=C/C(=O)Nc1ccc(C(=O)Nc2cccc(Nc3ncc(Cl)c(-c4c[nH]c5ccccc45)n3)c2)cc1 [THZ1] | IGF1R |
| COc1cc(N2CCN(C(C)C)CC2)ccc1Nc1nc(Nc2ccc(F)cc2C(=O)NC[C@@H](O)CO)c2cc[nH]c2n1 [GSK1392956A] | IGF1R |
